Source: PubChem BioAssay
The list is not random: actives were taken first. Their share in the collection is about 4.1%.
UHRF1 binding: UHRF1 methyl-DNA binding inhibition. 370,000 tested, 0.75% active. inhibition, % at 4.4 µM. UHRF1 binding to methylated oligo, TR-FRET. Q96T88; in the data active means inhibition above about 21%;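 further: UHRF1 SRA domain binding a hemimethylated CpG hairpin DNA probe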
rCAG binder: binds r(CAG) RNA repeats; AID 651821; r(CAG) RNA repeat, TO-PRO-1 dye displacement fluorescence; inhibition, % at 3 µM; 370,000 tested, 1.3% active;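 active means inhibition above the plate cutoff, the mean of all test compounds on that plate plus 3 SD, cut at about 35% in these data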;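 further: higher means more dye released from RNA so lower well fluorescence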
LEDGF integ inh: blocks HIV-1 LEDGF/p75-dependent DNA integration; TR-FRET IN-LEDGF/p75 DNA integration, Eu/Cy5; inhibition, % at 3.7 µM; 370,000 tested, 0.64% active; AID 743269;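 active means inhibition above the screen-wide mean plus 3 SD, cut at about 13% in these data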;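 further: signal is the Cy5 over europium emission ratio at 671 and 618 nm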
PRMT1 inh: inhibitors of human PRMT1 | Q99873 | 370,000 tested, 1.3% active | recombinant PRMT1, activity-based probe fluorescence polarization | inhibition, % at 2.79 µM | AID 652257;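 active means inhibition above about 21% made by adding two undisclosed values, limit read from the data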
Target sequence (Q99873 whole entry, looked up): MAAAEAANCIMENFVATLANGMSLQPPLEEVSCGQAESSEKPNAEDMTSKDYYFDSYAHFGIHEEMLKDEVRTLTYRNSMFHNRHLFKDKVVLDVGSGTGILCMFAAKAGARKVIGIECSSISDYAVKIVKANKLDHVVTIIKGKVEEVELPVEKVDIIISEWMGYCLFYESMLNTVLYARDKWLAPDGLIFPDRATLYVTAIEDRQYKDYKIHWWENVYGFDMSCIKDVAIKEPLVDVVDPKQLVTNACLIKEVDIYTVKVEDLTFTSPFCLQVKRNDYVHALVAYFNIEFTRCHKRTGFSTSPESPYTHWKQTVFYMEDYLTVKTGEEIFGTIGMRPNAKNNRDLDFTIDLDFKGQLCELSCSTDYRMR
ABHD5-PLIN5 inh: blocks binding of human ABHD5 to perilipin-5. Q00G26+Q8WTS1. inhibition, % at 4 µM. 360,000 tested, 0.78% active. Split G. princeps luciferase complementation, luminescence, 4 h;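 active means inhibition above the mean inhibition across every tested compound plus 3 SD, cut at about 22% in these data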
MBD2 inh: MBD2-methylated oligo binding inhibition | Q9UBB5 | TR-FRET, MBD2 binding to methylated oligonucleotide | inhibition, % at 4.4 µM | 370,000 tested, 0.31% active; in the data active means inhibition above about 13%
PRMT1 inh conf: PRMT1 (human) inhibition, FP confirmation; 3,300 tested, 42% active; recombinant His-PRMT1, activity-based probe fluorescence polarization; AID 687036; inhibition, % at 2.79 µM; shares compounds with PRMT1 inh;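 active means mean inhibition across replicates above the hit cutoff derived for the earlier primary screen, cut at about 22% in these data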
Each line names hits and unclear results; the compound was inactive in the other large screens (follow-up assays come after a bar, where shown); ! = not confirmed by another sample.

C[C@H](O)[C@@H]1CN2CCc3ccc(N4CCOCC4)cc3[C@@H]2C[C@@H]1N(C)C(=O)c1cccc(Cl)c1	none (no result: ABHD5-PLIN5 inh)
NC(=O)CC(NSc1ccccc1[N+](=O)[O-])C(=O)O (centres undefined)	PRMT1 inh 34.5 | PRMT1 inh conf 22.7
CC1CCN(C2CC(=O)N(c3ccccc3)C2=O)CC1 (centres undefined)	PRMT1 inh 81 | PRMT1 inh conf inactive
COc1ccc(CCNC(=O)c2cnn3c(C(F)F)cc(C)nc23)cc1OC	PRMT1 inh 29.6 | PRMT1 inh conf inactive
COc1ccc(N2C(=O)c3cccc4c(N(C)CCO)ccc(c34)C2=O)cc1	PRMT1 inh 28.9 | PRMT1 inh conf 23.5
CC(O)CNc1ccc(-c2n[nH]c(=O)c3ccccc23)cc1[N+](=O)[O-] (centres undefined)	none
CC(C)(C)N(Cc1cn(Cc2ccccc2)nn1)S(=O)(=O)c1ccc(F)cc1Br	none (no result: ABHD5-PLIN5 inh)
Cc1cccc(N2C(=O)CS/C2=N\NC(=O)c2cccnc2)c1C	none
COC(=O)[C@]12C[C@H](CC(=O)N3CCN(C(=O)C4CC4)CC3)C(=O)N(Cc3cccc4ccccc34)C1=C[C@H](COCc1ccccc1)O[C@@H]2C	none (no result: ABHD5-PLIN5 inh)
C[C@@H]1OC(C2CCCCC2)N(C)[C@H]2C[C@H]3c4cc(-c5ccc6c(c5)OCO6)ccc4CCN3C[C@@H]12 (some centres undefined)	none (no result: ABHD5-PLIN5 inh)
O=C(Nc1ccc(Cl)cc1)Nc1ccc(S(=O)(=O)Nc2ncccn2)cc1	none
Cc1ccc2cc3c(N)c(C(=O)Nc4c(C)[nH]c(=O)[nH]c4=O)sc3nc2c1	PRMT1 inh 31 | PRMT1 inh conf inactive
CCOC(=O)C1=CCN(S(=O)(=O)c2ccc([N+](=O)[O-])cc2)C1c1ccc(C)cc1 (centres undefined)	none (no result: ABHD5-PLIN5 inh)
CC1(C)CC(=O)N(CC(=O)N2CCN(c3ccc(F)cc3)CC2)c2ccccc2S1(=O)=O	none (no result: ABHD5-PLIN5 inh)
COc1cc(NC(=O)NC2CCCCN(Cc3cccc(Cl)c3)C2=O)cc(OC)c1 (centres undefined)	none (no result: ABHD5-PLIN5 inh)
O=C1CCCC2=C1C(c1cccc(Br)c1)n1nc(-c3ccco3)nc1N2 (centres undefined)	PRMT1 inh 37 | PRMT1 inh conf inactive
CCOc1ccc(N2C(=O)CC(N)C2=O)cc1 (centres undefined)	PRMT1 inh 75.7 | PRMT1 inh conf 51.0
Cc1cc(C)cc(N2C(=O)CC(Sc3nnnn3-c3ccccc3)C2=O)c1 (centres undefined)	PRMT1 inh 55.7 | PRMT1 inh conf 55.2
CC(=NNC(=S)N1CC2CCC(CC2)C1)c1cnccn1	PRMT1 inh 25.0 | PRMT1 inh conf inactive
FC(F)(F)c1nc(=S)c2ccccc2[nH]1	PRMT1 inh 33 | PRMT1 inh conf 25
CCCCCn1c(C)c2c(OCC)cccc(=O)c2c1C	none
CCCCCCC(=O)N(O)C1CC(=O)N(c2ccc(C)cc2)C1=O (centres undefined)	PRMT1 inh 87.3 | PRMT1 inh conf 90.9
COc1ccc2c(c1)-c1ccccc1S(=O)(=O)N(C)C2	PRMT1 inh 30 | PRMT1 inh conf inactive
Nc1c(C(=O)N2CCCC2)sc2nc(-c3ccccc3)ccc12	PRMT1 inh 34.4 | PRMT1 inh conf inactive
Cc1cc(/C=c2\sc3nc4ccccc4n3c2=O)c(C)n1-c1ccc(C(=O)O)cc1	none
CC1CCN(C2CC(=O)N(c3ccc(Br)cc3Br)C2=O)CC1 (centres undefined)	PRMT1 inh 64 | PRMT1 inh conf inactive
COC(=O)C[C@@H]1CC[C@H]2[C@H](COc3ccc(NC(=O)Nc4ccc(Cl)cc4)cc3C(=O)N2C)O1	none (no result: ABHD5-PLIN5 inh)
COc1ccc(/C=C/c2c([N+](=O)[O-])c(=O)n(C)c(=O)n2C)cc1O	none
Cc1ccc(NC(=O)OCCCN2C(=O)CCC23CCC(C)CC3)cc1 (centres undefined)	none (no result: ABHD5-PLIN5 inh)
N[C@H](C(=O)Nc1ccc(Cl)cc1C(=O)c1ccc[nH]1)c1ccccc1	none (no result: rCAG binder, ABHD5-PLIN5 inh)
CCN(C(=O)C=Cc1ccco1)c1ccccc1	PRMT1 inh 31 | PRMT1 inh conf inactive
Cc1ccc(N2C(=O)CS/C2=N\C(=S)Nc2ccccc2)cc1	PRMT1 inh 28.2 | PRMT1 inh conf inactive
O=C1CSC(=NC(=O)c2ccccc2)N1	PRMT1 inh 78 | PRMT1 inh conf inactive
Cc1cc(S(=O)(=O)c2ccc([N+](=O)[O-])cn2)ccc1Br	none
CC(=O)Nc1ccc(NC(=O)c2c([N+](=O)[O-])cnn2C)cc1	none
COC(=O)c1nc2n(n1)C(c1cccc(Cl)c1)C1=C(CCCC1=O)N2 (centres undefined)	none
CCn1c2ccccc2c2cc(NC(=O)COC(=O)c3ccc(F)cc3Cl)ccc21	none (no result: ABHD5-PLIN5 inh)
Cc1ccc(CS(=O)(=O)Cc2ccc(C(=O)NCc3ccccn3)o2)cc1	PRMT1 inh 33.7 | PRMT1 inh conf inactive
CCOc1ccc(N2C(=O)CC(NCC3CCCO3)C2=O)cc1 (centres undefined)	PRMT1 inh 79.6 | PRMT1 inh conf inactive
Clc1ccc(N=c2ssnc2Cl)cc1	PRMT1 inh 73 | PRMT1 inh conf 93
O=C(O)COc1ccccc1C(Nc1ccccn1)c1cc(Cl)c2cccnc2c1O (centres undefined)	none
Clc1cccc(Cc2c(-c3ccco3)nc3c4ccccc4ccn23)c1	PRMT1 inh 25.4 | PRMT1 inh conf inactive
O=C(O)c1ccccc1NS(=O)(=O)c1ccc(N/N=C/c2cccc(O)c2O)c([N+](=O)[O-])c1	rCAG binder 91.6, PRMT1 inh 34.6 | PRMT1 inh conf 29.3
Oc1cc2ccccc2cc1-c1n[nH]c(=S)o1	PRMT1 inh 26 | PRMT1 inh conf 36
Cc1ccccc1C(=O)N[C@H](C(=O)N1CCC[C@H]1C(=O)NC1CCCC1)c1ccccc1	none (no result: ABHD5-PLIN5 inh)
COc1cccc(NC(=O)CN(C)C(=O)c2cc(-c3ccc(C)o3)nc3ccccc23)c1	PRMT1 inh 50.8 | PRMT1 inh conf inactive
CCOC(=O)C1=C(C)Nc2ccccc2S1	PRMT1 inh 31.3 | PRMT1 inh conf inactive
Cc1ccc(S(=O)(=O)N/N=C\c2ccc(Cl)c([N+](=O)[O-])c2)cc1	none
COc1ccc(NC(=O)CSc2nc3ccsc3c(=O)n2Cc2ccccn2)c(OC)c1	PRMT1 inh 29.4 | PRMT1 inh conf inactive
O=C(O)Cn1c2ccccc2c2n[nH]c(=S)nc21	PRMT1 inh 42 | PRMT1 inh conf 85
O=[N+]([O-])c1ccc(O)c(N=Cc2sc3ccccc3c2O)c1	PRMT1 inh 66 | PRMT1 inh conf 45
O=[N+]([O-])c1cncc2[nH]cnc12	none (no result: ABHD5-PLIN5 inh)
CC(C)=CC(=O)OCC(=O)Nc1ccc(SC(F)F)cc1	none
O=c1c2ccccc2nc(SCc2nnc(-c3ccccc3Br)o2)n1Cc1ccco1	PRMT1 inh 69.1 | PRMT1 inh conf 58.1
O=C(CSc1nnc(-c2ccccc2)n1-c1ccc(Cl)cc1)Nc1ccccc1-c1ccccc1	none (no result: ABHD5-PLIN5 inh)
O=C(COC(=O)[C@@H]1CCCN1C(=O)c1cccs1)Nc1cccc(Cl)c1	none
